# Measurements as given in PubChem BioAssay (EPA / NIEHS).
# Activity calls are given as the source filed them. How the source made its calls: active means hit-call score of the fitted dose curve at least 0.9, where 1 is the maximum; inactive means score below 0.9.
# Read-out: solute carrier (SLCO1B1), SLCO1B1 (gene 10599)
# Assay: LTEA_HepaRG_SLCO1B1: Life Technologies and Expression Analysis (LTEA) Assay for solute carrier (SLCO1B1) using HepaRG (AID 2283530)
# Settings: mRNA level, 48 h; actives raise or lower the signal
# Experimental: LTEA_HepaRG is a cell based, multiplexed-readout assay that uses HepaRG, a human liver cell line, with measurements taken at 48 hours after chemical dosing on a 96-well plate.LTEA_HepaRG_SLCO1B1 is one of 102 assay component(s) measured in the LTEA HepaRG cell culture assay. It is a marker of NR mediated transport.Data from the assay component LTEA_HepaRG_SLCO1B1 was analyzed into 1 endpoint. This assay endpoint, LTEA_HepaRG_SLCO1B1, was analyzed with bidirectional fitting relative to DMSO as the negative control and baseline of activity. Using a type of inducible reporter, measures of mRNA induction for gain or loss-of-signal activity can be used to understand regulation of transcription factor activity. To generalize the intended target to other relatable targets, this assay endpoint is annotated to the transporter intended target family, where the subfamily is organic anion transporter.
# A total of 1060 chemcials from the ToxCast library were tested in eight-point concentration-response experiments. Cell culture and cytotoxicity assays were conducted at Thermo Fisher Scientific's Custom Services facility (Madison, WI). A single lot of human HepaRG cells (Thermo Fisher Scientific, Frederick, MD) was used for the cell culture experiments. 96-well format collagen type I coated plates of human HepaRG cells were prepared using established methods. Briefly, cryopreserved HepaRG cells were thawed, plated at a density of approximately 100,000 cells/well in HepaRG Thaw, Plate, and General Purpose media (HPRG770, Thermo Fisher Scientific), and incubated for 48 hours. 0.5% DMSO was selected as vehicle control to balance the requisite need of DMSO in HepaRG cultures to maintain differentiation (for example, baseline metabolism, proportions of hepatocytes vs. cholangiocytes), while enabling further hepatic receptor pathway activation (for example, PXR and CAR) in response to chemical exposure. 48 hours after plating, the culture medium was replaced with HepaRG Serum-Free Incudtion Media. Cells were exposed to each test chemical in duplicate and maintained in CO2 incubators for another 48 hours. Chemical plates were thawed to room temperature and 200x concentrations of treatment groups were prepared. 8-point conentration-reponse curves were made with the highest exposure at 100 uM, followed by half-log dilutions, all in 0.5% DMSO. Each test plate contained variouse controls, induction positive controls (1mM phenobarbital), cytotoxicity positive controls ([…] aflatoxin B1), vehicle controls (0.5% DMSO), and total lysis controls (0.5% DMSO). Cell morphology images were taken using an Essen IncuCyte FLR automated microscope, with six 96-well plates imaged in about 24 minutes. Images were captured and exported and JPEG files. Spent culture media was transfered to black-well plates for the LDH assay, and remaining media was sorted at -80 C for later use. Cells were treated with RLT buffer and frozen until shipped for gene expression analysis. Total RNA was isolated from the cell suspension in 75 uL of Buffer RLT (Qiagen, Germantown, MD 20874) by Quintiles/Expression Analysis (Durham, NC) using a custom isolation procedure. Total RNA from each plate well was transferred to a preamplification plate. Fluidigm's 96.96 Dynamic ArrayTM (Fluidigm, Amsterdam, the Netherlands) technology was used for gene expression analyses by quantitative reverse transcription polymerase chain reaction (qRT-PCR, performed by Quintiles/Expression Analysis, Durham, NC)89. Standard TaqManTM Assays (Applied Biosystems/ThermoFisher Scientific, Foster City, CA) were used to assess the expression of 93 genes selected based on their selectivity and sensitivity to important hepatic receptors known to be modulated by environmental chemicals; importance in human hepatocyte functionality; and hepatotoxicity. […]
Compound,outcome,AC50
O=c1[nH]c(=O)[nH]c(=O)[nH]1,inactive,–
Cn1sc(Cl)cc1=O,inactive,–
ClCC(Cl)CCl,inactive,–
COc1cc(-c2ccc(N)c(OC)c2)ccc1N,inactive,–
CCC(=O)C(CC(C)N(C)C)(c1ccccc1)c1ccccc1 (stereo unspecified),inactive,–
CC(C)(OO)c1ccccc1,inactive,–
O=C1C2(Cl)C3(Cl)C4(Cl)C(Cl)(Cl)C5(Cl)C3(Cl)C1(Cl)C5(Cl)C24Cl (stereo unspecified),–,93.5 µM (active)
C[C@@H]1C[C@@H]([C@H](O)CC2CC(=O)NC(=O)C2)C(=O)[C@@H](C)C1,–,16.4 µM (active)
O=C(O)C(Cl)(Cl)Cl,inactive,–
CCN1CCC2(CC1)COc1cc3c(cc12)N(C(=O)c1ccc(-c2ccc(-c4nnc(C)o4)cc2C)cc1)CC3,inactive,–
CCC(C)(C)c1ccc(O)c(C(C)(C)CC)c1,inactive,–
NC(=O)O,inactive,–
CC(C)(c1ccccc1)c1ccc(O)c(C(C)(C)c2ccccc2)c1,–,74.4 µM (active)
CC(=O)[O][Hg][c]1ccccc1,inactive,–
CC(C)(C)CC(C)(C)c1ccc(O)cc1,inactive,–
O=C(O)C(F)(F)C(F)(F)C(F)(F)C(F)(F)C(F)(F)C(F)(F)C(F)(F)C(F)(F)C(F)(F)C(F)(F)F,inactive,–

Compound,outcome,AC50
Oc1cccc2cccnc12,inactive,–
O=[N+]([O-])c1ccc(O)c([N+](=O)[O-])c1,–,20.4 µM (active)
O=C(Nc1ccc2[nH]ccc2c1)c1cc2cc(F)ccc2n1Cc1cccc(F)c1,–,36.1 µM (active)
Cc1ccccc1N,inactive,–
CCOP(=S)(OCC)SCSP(=S)(OCC)OCC,inactive,–
O=C(O)C(F)(F)C(F)(F)C(F)(F)C(F)(F)C(F)(F)C(F)(F)F,inactive,–
CC12CC1(C)C(=O)N(c1cc(Cl)cc(Cl)c1)C2=O (stereo unspecified),inactive,–
C[C@]12CCC(=O)C[C@@H]1CC[C@@H]1[C@@H]2CC[C@]2(C)[C@@H](O)CC[C@@H]12,inactive,–
C=CC(=O)OCCCCCC(C)C,inactive,–
CC(C)(C)c1cc(O)ccc1O,inactive,–
CN(C)N=O,inactive,–
ClC1(Cl)C2(Cl)C3(Cl)C4(Cl)C(Cl)(Cl)C5(Cl)C3(Cl)C1(Cl)C5(Cl)C24Cl (stereo unspecified),inactive,–
CCOP(=S)(OCC)Oc1nc(Cl)c(Cl)cc1Cl,inactive,–
CCCCCCCCc1ccc(O)cc1,inactive,–
C=C(C)C(=O)[O][Sn]([CH2]CCC)([CH2]CCC)[CH2]CCC,–,2.57 µM (active)
